From the supplement of paper PMC6555819

Experiments:
Experiment in all cases: PBM binding z-score (relative to random genomic background probes); higher = stronger binding; sequences stand for … in GC…GCGATTGACAGCGTAGAATGAAGG
[1] = test system: PPARg:RXRa DBDmut IVT, anti-RXR (DBD mutation: RXRa K156A/R161A, NR concentration 270 nM, RXRa partner concentration 90 nM)
Method in brief: (§1)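 Binding buffer was PBS pH 7.4 with 2% milk, 0.02% Triton X-100, 1 mM DTT, 0.2 mg/mL BSA and 0.4 mg/ml salmon testes DNA. In it, ligand-free nuclear receptor dimers were incubated 1 h on custom Agilent 4×180K protein-binding microarrays carrying double-stranded probes. Antibodies against each partner (one per run) detected binding, and z-scores were calculated against random background probes after regression normalization of scanned fluorescence.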

[2] = test system: PPARg:RXRa IVT, anti-PPARg (NR concentration 270 nM, RXRa partner concentration 90 nM)
Method in brief: as §1

[3] = test system: PPARg DBDmut:RXRa IVT, anti-PPARg (DBD mutation: PPARg1 K132A/R137A, NR concentration 270 nM, RXRa partner concentration 90 nM)
Method in brief: as §1

[4] = test system: PPARg DBDmut IVT, anti-PPARg (DBD mutation: PPARg1 K132A/R137A, NR concentration 270 nM)
Method in brief: as §1

[5] = test system: PPARg homodimer (NR concentration 180 nM)
Method in brief: as §1

[6] = test system: PXR:RXRa (NR concentration 270 nM, RXRa partner concentration 90 nM)
Method in brief: as §1

[7] = test system: PXR homodimer (NR concentration 270 nM)
Method in brief: as §1

[8] = test system: RARa:RXR (NR concentration 270 nM, RXRa partner concentration 90 nM)
Method in brief: as §1

[9] = test system: RARa homodimer (NR concentration 270 nM)
Method in brief: as §1

[10] = test system: RARb:RXRa (NR concentration 270 nM, RXRa partner concentration 90 nM)
Method in brief: as §1

[11] = test system: RARb homodimer (NR concentration 270 nM)
Method in brief: as §1

[12] = test system: RARg:RXRa (NR concentration 270 nM, RXRa partner concentration 90 nM)
Method in brief: as §1

[13] = test system: RARg homodimer (NR concentration 270 nM)
Method in brief: as §1

[14] = test system: RXRa DBDmut IVT, anti-RXR (DBD mutation: RXRa K156A/R161A, NR concentration 90 nM)
Method in brief: as §1

[15] = test system: RXRa homodimer (NR concentration 180 nM)
Method in brief: as §1

[16] = test system: THRa:RXRa (NR concentration 90 nM, RXRa partner concentration 90 nM)
Method in brief: as §1

[17] = test system: THRa homodimer (NR concentration 90 nM)
Method in brief: as §1

[18] = test system: VDR homodimer (NR concentration 270 nM)
Method in brief: as §1

Sequence | PBM binding z-score [1] | PBM binding z-score [2] | PBM binding z-score [3] | PBM binding z-score [4] | PBM binding z-score [5] | PBM binding z-score [6] | PBM binding z-score [7] | PBM binding z-score [8] | PBM binding z-score [9] | PBM binding z-score [10] | PBM binding z-score [11] | PBM binding z-score [12] | PBM binding z-score [13] | PBM binding z-score [14] | PBM binding z-score [15] | PBM binding z-score [16] | PBM binding z-score [17] | PBM binding z-score [18]
ATACCAAGGTGTTCGTGAGGTCGTTGATACTAAC | -0.0075 | 0.497 | 0.822 | 0.323 | 0.594 | 2.41 | 1.6 | 2.11 | 0.456 | 0.861 | 1.53 | 0.824 | 0.278 | 0.712 | 0.997 | 2.96 | 2.38 | 2.98
ACTATTTGTTGAGACGAGGGCAACCGATAGGTTG | 0.443 | 0.881 | 1.52 | 1.09 | 0.629 | 0.581 | 0.979 | 0.391 | 0.779 | 1.07 | 1.14 | 0.614 | 0.897 | 0.884 | 0.414 | 1.21 | 0.711 | 1.3
TCTATTCGTTGATTAGGGCAACCGAAACAGCGGA | 1.61 | 1.69 | 1.2 | 0.685 | 0.326 | 0.454 | 0.0175 | 0.417 | -0.0226 | 0.637 | 0.244 | 0.485 | 0.548 | 0.758 | 0.477 | 0.404 | 0.073 | -0.134
AGAGCGAGGGCACGCTGAGTTGATAGCAGAGTAG | 0.897 | 1.26 | -0.714 | -1.28 | 0.251 | 1.05 | -0.217 | 0.737 | -0.451 | 2.47 | 1 | 1.76 | 1.96 | 1.28 | 1.06 | 1.51 | -0.183 | 1.48
TCTCGGAGGACACGAAGGTCAGTGCTTTCCAGAG | 1.42 | 1.08 | -0.7 | -0.641 | 0.926 | 1.54 | 0.566 | 1.52 | -0.39 | 3.29 | 3.9 | 2.87 | 3.49 | 0.969 | 1.47 | 2.73 | 1.06 | 1.39
CTAACTAGGTCAAGGACAGTGAATCTCCGCACGC | 8.7 | 8.66 | 2.25 | 1.42 | 3.48 | 1.21 | 0.296 | 1.87 | 0.59 | 4.08 | 3.16 | 3.64 | 4.21 | 1.34 | 2.64 | 3.08 | 2.01 | 0.398
CTACCAAGGTGAACATGGTCGTTGATTACTATTC | 2.77 | 2.62 | 0.872 | -0.0867 | 0.593 | 0.435 | -0.201 | 1.12 | 0.284 | 1.66 | 1.25 | 1.06 | 1.14 | 0.571 | 0.87 | 2.25 | 1.03 | -0.0794
AGAATGAGGTTATTAAGATCAGGGACTTGCGGTC | 3.54 | 2.69 | 0.364 | 0.0807 | 0.911 | 1.15 | 0.684 | 1.36 | 0.425 | 1.37 | 0.973 | 1.12 | 0.814 | 1.92 | 1.82 | 2.09 | 0.617 | 1.36
